Test [1] deals with Zika virus NS2B-NS3 protease (unlinked complex). The experiment in a line: Primary screen GU Rhodamine qHTS for Zika virus inhibitors: Unlinked NS2B-NS3 protease assay (AID 1347159). Also: nearly all actives have a fitted effect of over 60% in size. The procedure, abridged:
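Percent inhibition came from the 15-min rise in Rhodamine110 fluorescence (1.5 microM substrate, ~15% conversion), normalized to no-inhibitor and no-enzyme wells and Hill-fitted. Unlinked protease, 25 nM, pH 8.0 Tris buffer; compounds up to 114 microM, 15-min preincubation.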

The subject of test [2] is Zika virus NS2B-NS3 protease (linked construct). The experiment in a line: Primary screen NINDS Rhodamine qHTS for Zika virus inhibitors (AID 1347160). Also: nearly all actives have a fitted effect of over 55% in size. The procedure, abridged: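 Rhodamine110-peptide cleavage (1.5 µM substrate) by 25 nM linked NS2B-NS3 enzyme at pH 8.0 (Tris, Tween 20), after 15 min RT preincubation with compounds; 15-min fluorescence change normalized to controls and Hill-fitted.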

Results filed as inconclusive are left out. Active and inactive are the calls of the source. Calls follow the shape of the dose curve; as a rule, active = well fitted inhibition curve with a large enough effect; inconclusive = small, poorly fitted or top-dose-only effect; inactive = no such curve, though single readings can be large or run the other way.
Potency is read from the fitted curve at half-maximal effect.

On to `CC(=O)OC1CCC2(C)C(CCC3(C)C2CC=C2C4C(C)C(C)CCC4(C)CCC23C)C1(C)C(=O)O` (stereo not given), for which, in test [1], the Potency is 3.98 µM (active). Turning to `CC(C)=CCC/C(C)=C/COCC1OC(n2ccc(=O)[nH]c2=O)C(O)C1O` (stereo not given), the Potency entry in test [1] and in test [2] was “inactive” each time. Take `NS(=O)(=O)c1ccc(N2CCN(CC[C@@H]3OCCc4ccccc43)CC2)cc1`: the Potency entry in test [1] and in test [2] was “inactive” in each case. As to `CNCCN1CCC(c2cc(CN(C)C(=O)c3cccc(Oc4ccccc4)c3)ccn2)CC1`, the Potency entry in test [1] and in test [2] was “inactive” each time. As for `CCc1cnc(N2CCC(c3nc(COc4ccc(-n5cnnn5)cc4)cs3)CC2)nc1`, the Potency result in test [1] and in test [2] was “inactive” each time. With `C=C1C(=O)O[C@@H]2[C@H]1CCC(C)=C(CCC(=O)O)[C@@]2(C)O`, the Potency entry in test [1] and in test [2] was “inactive” throughout. `Cc1ccccc1C(C(=O)NC1CCCCC1)N(C(=O)Cn1cnc2ccccc21)c1cccc(F)c1` (stereo not given): the Potency entry in test [1] was “inactive”.

`CCCCc1ccc(NS(=O)(=O)c2ccc(F)cc2)cc1`: in test [1], the Potency is 50.1 µM (active). For the compound `CCC[C@@]1(CCc2ccccc2)CC(O)=C([C@H](CC)c2cccc(NS(=O)(=O)c3ccc(C(F)(F)F)cn3)c2)C(=O)O1`, the Potency in test [1] was 8.91 µM (active). With `O=C(NCC1CCN(Cc2cccc(Cl)c2)CC1)[C@@H]1CCCN(c2ncnc3c2nc2n3CCCC2)C1`, the Potency result in test [1] and in test [2] was “inactive” in each case. As to `CCCOc1ccc(S(=O)(=O)N2CCN(CCO)CC2)cc1-c1nc2c(CCC)cn(CC)c2c(=O)[nH]1`, the Potency entry in test [1] was “inactive”.

On to `C=C1/C(=C/C=C2\CCC[C@]3(C)[C@@H]([C@H](C)/C=C/[C@H](O)C4CC4)CC[C@@H]23)C[C@@H](O)C[C@@H]1O`, for which the Potency in test [1] is 50.1 µM (active). With `COC(=O)c1cc2c(C(F)(F)F)cc(-c3ccccc3)cc2n1O`, the Potency in test [1] was 12.6 µM (active); in test [2], 15.8 µM (active).

Consider `O=c1cc(OCc2ccc(F)cc2)ccn1-c1ccc(OCCN2CCCC2)cc1`, for which the Potency result in test [1] is “inactive”. For the compound `CC(=O)O[C@@H]1CC[C@@]2(C)[C@H](CC[C@@H]3[C@@H]2C[C@H](OC(C)=O)[C@]2(C)[C@@H](C(C)=O)CC[C@@H]32)C1`, the Potency entry in test [1] and in test [2] was “inactive” in each case. With `Cc1ccc(F)cc1S(=O)(=O)N[C@@H]1CCN(Cc2ccc(OC(C)C)cc2)C1`, the Potency entry in test [1] and in test [2] was “inactive” in each case. On to `CCC(C)/C=C(C)/C=C/C1=CC2=C(Cl)C(=O)C(C)(OC(C)=O)C(=O)C2(O)C(OC)O1` (stereo not given), for which the Potency in test [1] was 28.2 µM (active); in test [2], 11.2 µM (active). Consider `COc1cc(C(C)C)c(Oc2cnc(N)nc2N)cc1I`, for which the Potency entry in test [1] and in test [2] was “inactive” each time. On to `CC(=O)OC/C(=C/C(=O)O)CC[C@@H]1C(C=O)=CC[C@@H]2C(C)(C)CCC[C@@]12C`, for which the Potency in test [1] is 10 µM (active). Moreover, the Potency result in test [2] is “inactive”. Take `N#Cc1ccc2ncnc(NCCc3ccccc3)c2c1`: the Potency entry in test [1] and in test [2] was “inactive” each time. Consider `CN1CC[C@@H](c2c(O)cc(O)c3c(=O)cc(-c4ccc(C(F)(F)F)cc4Cl)oc23)[C@@H]1CO`, for which the Potency result in test [1] and in test [2] was “inactive” each time. Consider `CCOc1ccc(-n2c(C(C)N(Cc3cccnc3)C(=O)Cc3ccc(F)c(C(F)(F)F)c3)nc3ncccc3c2=O)cc1` (stereo not given), for which the Potency entry in test [1] and in test [2] was “inactive” throughout.

For the compound `CCC(C)C1NC(=O)C(Cc2ccccc2)NC(=O)C(CCCCCC(=O)C(O)CO)NC(=O)C2CCCCN2C1=O` (stereo not given), the Potency entry in test [1] and in test [2] was “inactive” in each case. For `CC1=C(C(=O)Nc2cc(Cl)ccc2Cl)C(c2ccco2)C2=C(CCCC2=O)N1` (stereo not given), the Potency entry in test [1] and in test [2] was “inactive” throughout.

As to `Cc1ccc(C(=O)Nc2ccc(CN3CCN(C)CC3)c(C(F)(F)F)c2)cc1C#Cc1cnc2[nH]ncc2c1`, the Potency entry in test [1] and in test [2] was “inactive” each time.

For the compound `C=CS(=O)(=O)NC1CCN(C(=O)CNc2cc(I)c(Cl)cc2OC)CC1`, the Potency entry in test [1] and in test [2] was “inactive” throughout. In the case of `COc1ccc(CCc2nc3c(C)c(-c4c(C)noc4C)c(C)cc3n2CCN2CCOCC2)cc1`, the Potency entry in test [1] and in test [2] was “inactive” throughout. In the case of `Cc1[nH]c2ccccc2c1CCNC(=O)c1cccs1`, the Potency result in test [1] and in test [2] was “inactive” in each case. As for `Cc1cc(NC(=O)NCCN2CCC(O)(Cc3ccccc3)CC2)c2ccccc2n1`, the Potency entry in test [1] and in test [2] was “inactive” throughout.

On to `CC(C)c1ccc(NC(=O)Cn2cnc3c2c(=O)n(C)c(=O)n3C)cc1`, for which the Potency result in test [1] and in test [2] was “inactive” throughout.

Regarding `C=C1C(=O)O[C@@H]2/C=C(\CO)CC/C=C(\CO)[C@H](OC(C)=O)C(OC(=O)C(C)CC)C12` (stereo not given in full), the Potency result in test [1] and in test [2] was “inactive” each time. Consider `COc1ccc2c(NC(=O)Nc3cccc(C(F)(F)F)n3)ccnc2c1`, for which the Potency entry in test [1] and in test [2] was “inactive” in each case.

In the case of `N#Cc1cc(CN2CCC(Nc3ncnc4sc(Cl)cc34)CC2)ccc1F`, the Potency entry in test [1] and in test [2] was “inactive” in each case. Take `O=C(/C=C/c1ccccc1O)O[C@@H]1O[C@H](CO)[C@@H](O)[C@H](O)[C@H]1O`: the Potency result in test [1] and in test [2] was “inactive” in each case. For the compound `Cc1cc(-c2nc3cc(F)ccc3s2)ccc1NC(=O)[C@@H](N)CCCCN`, the Potency entry in test [1] and in test [2] was “inactive” in each case. For the compound `CN1CCN(Cc2ccc(NC(=O)Cc3ccc(Oc4cc(NC(=O)C5CC5)ncn4)cc3)cc2C(F)(F)F)CC1`, the Potency entry in test [1] and in test [2] was “inactive” each time. For the compound `C=C1C(OC2OC(CO)C(O)C(O)C2O)CC2C(C)(C)C(O)CCC2(C)C1CC/C(C)=C\COC(=O)CC(=O)O` (stereo not given), the Potency entry in test [1] and in test [2] was “inactive” throughout. In the case of `Cc1csc2c(N[C@@H](C)CN3CCN(S(=O)(=O)c4ccc(Cl)c(Cl)c4)CC3)ncnc12`, the Potency entry in test [1] and in test [2] was “inactive” in each case. Turning to `Cc1cc(F)c(C(=O)Nc2cccc(-c3nncn3C(C)C)n2)cc1-n1cnc(C2CC2)c1`, the Potency entry in test [1] and in test [2] was “inactive” throughout. `COc1cc(CCc2cc(NC(=O)c3ccc(N4CC(C)NC(C)C4)cc3)n[nH]2)cc(OC)c1` (stereo not given): the Potency entry in test [1] and in test [2] was “inactive” throughout. With `Fc1ccc2c(CCNCc3cccc(OCC(F)(F)C(F)F)c3)c[nH]c2c1`, the Potency entry in test [1] and in test [2] was “inactive” each time. With `CC(C)(Cc1nc(-c2ccc(O)cn2)no1)C(=O)NC1=C(C(=O)O)CCCC1`, the Potency result in test [1] and in test [2] was “inactive” in each case. Consider `COc1c2c(nc3occc13)C(CC=C(C)C)(OC)C(O)CC2` (stereo not given), for which the Potency entry in test [1] and in test [2] was “inactive” each time. As to `CS(=O)(=O)Nc1ccc2oc3c(OC(F)F)ccc(C(=O)Nc4c(Cl)cncc4Cl)c3c2c1`, the Potency result in test [1] and in test [2] was “inactive” throughout. Turning to `COc1cc2nc(N3CCN(C(=O)c4ccco4)C4CCCCC43)nc(N)c2cc1OC` (stereo not given), the Potency result in test [1] and in test [2] was “inactive” throughout. As to `CCOc1cc(C(C)(C)C)ccc1C1=N[C@@](C)(c2ccc(Cl)cc2)[C@@](C)(c2ccc(Cl)cc2)N1C(=O)N1CCN(CC(=O)N2CCOCC2)CC1`, the Potency result in test [1] and in test [2] was “inactive” throughout.

On to `Fc1ccc(-c2cncc(CN3CCN(c4cccc5c4OCCO5)CC3)c2)cc1`, for which the Potency entry in test [1] and in test [2] was “inactive” each time. Consider `CC1(CO)CC2C(O)C3=C(CC(C)(O)C2C1)C(=O)OC3` (stereo not given), for which the Potency entry in test [1] and in test [2] was “inactive” each time. As for `CC(O)C(C)n1ncn(-c2ccc(N3CCN(c4ccc(OCC5COC(Cn6cncn6)(c6ccc(Cl)cc6Cl)O5)cc4)CC3)cc2)c1=O` (stereo not given), the Potency result in test [1] and in test [2] was “inactive” throughout.

For `C=C1C(=O)O[C@@H]2[C@H]1CC(=O)[C@H](C)[C@@](O)(C(=O)/C=C/C)[C@H]2OC(=O)C(C)CC` (stereo not given in full), the Potency result in test [1] and in test [2] was “inactive” throughout. On to `Cc1nc(Nc2ccc(F)cc2)nc(N2CCc3ccccc3C2C)c1C` (stereo not given), for which the Potency entry in test [1] and in test [2] was “inactive” in each case. Consider `CC1(C(=O)Nc2ccc(F)nc2)CCCN1c1nc(Nc2cc(C3CC3)[nH]n2)c2cccn2n1` (stereo not given), for which the Potency entry in test [1] and in test [2] was “inactive” throughout.

On to `CCn1nc(C2CCN(C(=O)CCO)CC2)nc1-c1cnc(N)c(-c2nnc(C(C)(C)C)o2)n1`, for which the Potency result in test [1] and in test [2] was “inactive” each time. For `COc1cc2c(cc1-c1c(C)noc1C)ncc1[nH]c(=O)n(C(C)c3ccccn3)c12` (stereo not given), the Potency result in test [1] and in test [2] was “inactive” in each case. For the compound `C/C(=C/C=C\C=C\Cc1cnco1)[C@@H](O)C(C)(C)C(N)=O`, the Potency entry in test [1] and in test [2] was “inactive” throughout. Take `COc1ccccc1C(=O)Nc1cccc(NC(=O)c2cccc(C)c2)c1`: the Potency result in test [1] and in test [2] was “inactive” in each case.
